STK33 inh = blocks human STK33 kinase activity; inhibition, % at 12.5 µM; ADP-Glo luminescence, MBP substrate; 27,000 compounds, 0.44% hits; Q9BYT3; AID 2322; in the data active = inhibition above about 20%; inconclusive = no clear call, values can overlap the other calls
ID4 SMM = binds human ID4 protein on microarray; P47928; small molecule microarray, Flag-ID4 binding, fluorescence F/B; calls only; 31,000 compounds, 1.2% hits; AID 624137; call rule not given here;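 note: a binder raises fluorescence above local background on the spot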
Target sequence (P47928 whole entry, looked up): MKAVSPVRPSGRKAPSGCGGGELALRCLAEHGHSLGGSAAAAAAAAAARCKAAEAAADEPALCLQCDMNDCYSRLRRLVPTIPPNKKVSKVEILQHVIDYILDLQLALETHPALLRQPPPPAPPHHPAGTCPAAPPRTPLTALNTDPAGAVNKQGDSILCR
p53 PUMA act = restores mutant p53 pathway signaling in SW480 cells | SW480 PUMA-promoter luciferase, p53 mutant reactivation | activation, % at 9.98 µM | 28,000 compounds, 1.5% hits; in the data active = activation above about 52%; inconclusive = no clear call, values can overlap the other calls
* marks the source's active call; other numbers are inactive results; i = inactive; ? = inconclusive; . = no result shown; + = active, no number. In the library only some 2% were active in any assay of this set; here they are far more common.

SMILES | STK33 inh | ID4 SMM | p53 PUMA act
C[C@@H]1CN([C@H](C)CO)C(=O)CCCn2nncc2CO[C@@H]1CN(C)Cc1ccc(Oc2ccccc2)cc1 | -5.2 | + | -1.7
C[C@@H]1CN([C@@H](C)CO)C(=O)c2cc(-c3cccnc3)cnc2O[C@H]1CN(C)C | . | + | .
CC(=O)N1CCN(C(=S)c2ccc(-c3ccc(C)cc3)o2)CC1 | . | i | 54.9*
CC(C)OC(=O)c1cc(N)c2c(-c3ccc(F)cc3)c(-c3cccs3)sc2n1 | -0.7 | . | .
C[C@@H]1CN([C@H](C)CO)C(=O)c2cc(-c3ccncc3)cnc2O[C@@H]1CN(C)C(=O)C1CCOCC1 | . | + | 13.3
COC(=O)c1ccccc1NC(=O)COc1ccc(C)cc1C | 2.1 | i | 4.3
COc1ccc(NC(=O)CCN2C(=O)c3ccccc3C2=O)c([N+](=O)[O-])c1 | -4.5 | i | -0.1
Cc1ccc2nc(-c3ccc(NC(=O)Cn4nc([N+](=O)[O-])c(Cl)c4C)cc3)sc2c1 | 4.6 | i | 79.9*
CC1(C)CC(=O)c2c(O)cc(OCC(=O)c3cccc([N+](=O)[O-])c3)cc2O1 | 4.2 | i | 74.8*
Cc1ccc(-c2nnc3c4ccccc4c(C)nn23)cc1S(=O)(=O)N(C)CCO | 0.6 | i | 56.3*
Cc1cc(OCC(=O)Nc2ccc(CC#N)cc2)ccc1[N+](=O)[O-] | -1.2 | i | 8.6
C/C=C(\C)CC(/C=C(\C)C(O)C(C)/C=C(\C)C(O)C(C)/C=C/C(O)C/C=C/C(O)C(O)C(=O)O)C(=O)O (configuration not stated) | -3.5 | i | 18.3
CS(=O)(=O)N(CC(=O)Nc1cccc(C(F)(F)F)c1)c1cc(Cl)c(Cl)cc1Cl | 1.0 | i | -24.3
COc1ccccc1NC(=O)COc1ccc(Cl)cc1CO | 2.1 | i | 62.9*
Cc1coc(C)c1C(=O)CC1(O)C(=O)N(CCCC#N)c2ccccc21 (configuration not stated) | 4.7 | i | -5.3
O=C(Nc1sc2c(c1C(=O)NCc1cccnc1)CCCC2)c1ccco1 | 11.5 | i | 28.9
N#Cc1ccccc1NC(=O)CN1CCC(C(N)=O)CC1 | -0.2 | i | -15.8
COc1ccc(NC(=O)CSc2nnc(C)s2)c([N+](=O)[O-])c1 | -2.0 | i | 1.7
COc1cccc(NC(=O)CNC(=O)c2cccs2)c1 | 0.6 | i | 51.0*
CCOc1cc(/C=C2/SC(=N)N(c3nccs3)C2=O)ccc1OCCN1CCOCC1 | -0.4 | . | .
O=C(CN1CCCCC1)Nc1sc2c(c1C(=O)Nc1ccc(Br)cc1)CCC2 | -6.1 | i | -15.7
COc1ccccc1NC(=O)COc1ccc(Br)cc1CO | -7.2 | i | 36.9
Cc1ccc(NC(=O)COc2ccc(Br)cc2CO)cc1 | 0.4 | i | 68.3*
O=C(COc1ccc(CO)cc1)Nc1ccc(F)cc1 | 4.7 | i | 22.5
CCc1ccc(-n2c(SCC(=O)Nc3cc(Cl)ccc3C)nnc2-c2ccncc2)cc1 | 1.3 | i | -4.0
SMILES | STK33 inh | ID4 SMM | p53 PUMA act
CCOC(=O)CSc1ncnc2c1sc1nc3c(cc12)COC(C)(C)C3 | 0.4 | i | -16.7
C/C(C=Nc1c(C)n(C)n(-c2ccccc2)c1=O)=C/c1ccccc1 | 0.3 | . | .
Cc1cc(OCC(=O)Nc2ccc(-c3nc4ccccc4s3)c(O)c2)ccc1Cl | 0.7 | i | 26.8
Cc1cccc(NC(=O)c2ccccc2OCC(=O)Nc2cccc([N+](=O)[O-])c2)c1C | 3.5 | i | -4.5
CSc1ccccc1NC(=O)C(C)N(c1ccc(C)cc1)S(C)(=O)=O (configuration not stated) | -1.7 | i | 2.6
Cc1cc(C)c(C)c(OCC(=O)Nc2ccccc2C(N)=O)c1 | 0.2 | i | 53.1*
COc1ccc(NC(=O)COc2ccccc2)c([N+](=O)[O-])c1 | -0.3 | i | 71.7*
COC(=O)c1c(NC(=S)NC(C)c2ccncc2)sc2c1CCC(C)C2 (configuration not stated) | -4.3 | i | -13.0
CSc1ccccc1NC(=O)CN(c1ccc(C)c(Cl)c1)S(C)(=O)=O | 1.8 | i | -4.4
O=C(O)c1cc(F)cc(C(F)(F)F)c1 | 0.5 | . | .
COc1ccc([Si](C)(C)[C@@H]2[C@@H](CCn3cc(CCO)nn3)O[C@]3(C(=O)N(Cc4ccc(N5CCC5=O)cc4)c4ccccc43)[C@H]2C)cc1 | 22.2* | i | .
O=C(CSc1nnc2ccc3ccccc3n12)Nc1nsc(-c2ccc(Cl)cc2)n1 | -4.4 | i | -0.6
OC(COc1ccc2ccccc2c1Br)Cn1cnc(-c2ccccc2)c1 (configuration not stated) | 0.7 | i | 5.1
O=C(CSc1nnc(-c2ccccc2)o1)Nc1cccc(F)c1 | -1.2 | i | 78.0*
CC(=O)OC/C=C(\CO)CC/C=C(\C)CC/C=C(\CC/C=C(\C)COC(C)=O)C(=O)O | -6.2 | i | .
Cc1cc(OCC(=O)Nc2ccccc2[N+](=O)[O-])ccc1Cl | -1.4 | i | 85.9*
COc1ccc(OCC(=O)Nc2ccc(C)cc2[N+](=O)[O-])cc1 | -1.6 | i | 135.5*
N#Cc1ccccc1CSc1nnc(-c2ccco2)n1-c1ccccc1 | -2.0 | i | 4.5
CCc1c(C)sc(NC(=O)c2cc(-c3ccccn3)nc3c(C)cccc23)c1C(=O)N1CCCCC1 | 2.8 | i | -14.5
CC(=O)Nc1ccc(OCC(=O)Nc2ccc3c(c2)oc2ccccc23)cc1 | 0.6 | i | 37.1
CC(=O)Nc1ccccc1NC(=O)COc1ccc2ccccc2c1Br | 1.0 | i | -9.5
COC(=O)c1ccc(NC(=O)CSc2nnc(-c3ccccc3)n2-c2ccccc2)cc1 | 6.2 | i | -3.6
C/C=C/c1ccc2c(c1)O[C@H](CN(C)S(=O)(=O)c1ccc(F)cc1)[C@H](C)CN([C@H](C)CO)S2(=O)=O | . | i | -12.7
C[C@@H]1CN([C@H](C)CO)C(=O)c2cc(C3=CCCC3)cnc2O[C@H]1CN(C)C(=O)Cc1ccncc1 | . | + | 2.0
Cc1cc(CNC(=O)c2cc(-c3ccccc3)nc3ccccc23)nn1C | -3.4 | i | -5.3
SMILES | STK33 inh | ID4 SMM | p53 PUMA act
CCc1ccc(OCC(=O)Nc2ccc(-c3nc4ccccc4s3)c(O)c2)cc1 | -3.6 | i | 122.8*
CCC(Sc1nnc2c(n1)[nH]c1ccccc12)C(=O)Nc1cccc2ccccc12 (configuration not stated) | 4.9 | i | -3.0
CN1C(=O)N[C@@H]2c3ccccc3O[C@@]1(C)[C@@H]2CO[Si](C)(C)C(C)(C)C | . | i | .
Cc1cc(OCC(=O)Nc2ccccc2C(N)=O)c(C)cc1Br | -0.3 | i | 31.7
COc1ccc(C(=O)CCC(=O)Nc2ccc(C(=O)O)cc2)cc1OC | 1.2 | i | -7.5
C[C@H]1CCCCO[C@H](CN(C)C(=O)Nc2ccccc2)[C@@H](C)CN([C@@H](C)CO)C(=O)c2cc(NS(C)(=O)=O)ccc2O1 | . | i | 18.3
C[C@@H]1CN([C@H](C)CO)C(=O)c2cc(NC(=O)CCCN(C)C)ccc2O[C@@H]1CN(C)C(=O)Nc1cccc2ccccc12 | . | i | -6.8
CC(Oc1ccc(Cl)cc1Cl)C(=O)Nc1cccc(-c2nnc(-c3ccccc3)o2)c1 (configuration not stated) | 3.1 | i | 80.7*
C[C@@H]1CN([C@H](C)CO)C(=O)c2cc(NS(C)(=O)=O)ccc2O[C@H]1CN(C)Cc1ccccc1 | . | i | 0.3
Cc1ccc(NC(=O)CCCOc2ccccc2)c([N+](=O)[O-])c1 | -1.3 | i | 79.1*
